# Measurements taken from article PMC7862700, “An all-to-all approach to the identification of sequence-specific readers for epigenetic DNA modifications on cytosine”.
# Assays:
# Assay in all cases: DAPPL (digital affinity profiling via proximity ligation, sequencing); 10 mM Tris-HCl pH 7.5, 50 mM NaCl, 1 mM DTT, 4% glycerol, room temperature, 30 min; GST-TFs on glutathione beads, 16-mer random dsDNA library, 0.1% formaldehyde crosslink after washing; high values mean tight binding
# FLI1 = target: T1, FLI1 (Homo sapiens, UniProt Q01543 1-452); settings: protein: recombinant; tags: N-terminal GST; dsDNA, one strand shown
# T1 sequence: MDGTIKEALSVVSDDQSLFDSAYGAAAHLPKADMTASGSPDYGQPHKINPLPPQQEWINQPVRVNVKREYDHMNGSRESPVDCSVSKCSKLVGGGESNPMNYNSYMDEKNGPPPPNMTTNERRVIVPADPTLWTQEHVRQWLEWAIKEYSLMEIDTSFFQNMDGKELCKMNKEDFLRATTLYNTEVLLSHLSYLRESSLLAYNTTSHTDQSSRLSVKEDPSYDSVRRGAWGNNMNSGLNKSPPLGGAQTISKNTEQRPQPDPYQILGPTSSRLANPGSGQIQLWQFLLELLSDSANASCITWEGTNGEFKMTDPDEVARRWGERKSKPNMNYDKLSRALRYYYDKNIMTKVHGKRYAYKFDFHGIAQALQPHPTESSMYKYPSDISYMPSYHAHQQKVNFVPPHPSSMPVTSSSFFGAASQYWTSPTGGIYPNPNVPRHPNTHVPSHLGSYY
# Summary of the method: (§1)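 Human transcription factors carrying a GST fusion were produced in yeast, bound to glutathione beads, tagged with DNA barcodes and pooled together with a tag-only sample. Each pool was held with 200 nmole of a random double-stranded 16-mer DNA library in Tris/NaCl/DTT/glycerol buffer for 30 min at room temperature, then washed, crosslinked in 0.1% formaldehyde, proximity-ligated with BsaI/T4 ligase (1 h, 37 °C), PCR-amplified and sequenced on an Illumina NextSeq500. Binding signal is the read frequency of each hexamer for a given factor divided by its frequency in the tag-only sample.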
# ELK1 = target: T2, ELK1 (Homo sapiens, UniProt P19419 1-428); settings: protein: recombinant; tags: N-terminal GST; dsDNA, one strand shown
# T2 sequence: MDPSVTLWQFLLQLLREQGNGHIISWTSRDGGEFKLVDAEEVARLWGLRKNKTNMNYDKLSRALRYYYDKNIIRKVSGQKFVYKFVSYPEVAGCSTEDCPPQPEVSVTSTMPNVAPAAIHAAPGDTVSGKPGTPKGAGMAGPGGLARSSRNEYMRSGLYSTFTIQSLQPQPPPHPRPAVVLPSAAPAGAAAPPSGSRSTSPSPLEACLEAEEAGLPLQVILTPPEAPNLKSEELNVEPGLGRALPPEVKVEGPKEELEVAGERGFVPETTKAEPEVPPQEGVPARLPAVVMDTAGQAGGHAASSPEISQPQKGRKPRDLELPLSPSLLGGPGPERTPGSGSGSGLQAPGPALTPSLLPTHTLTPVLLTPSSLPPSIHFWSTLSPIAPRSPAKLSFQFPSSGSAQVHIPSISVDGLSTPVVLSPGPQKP
# Summary of the method: as §1
# ERG = target: T3, ERG (Homo sapiens, UniProt P11308 1-479); settings: protein: recombinant; tags: N-terminal GST; dsDNA, one strand shown
# T3 sequence: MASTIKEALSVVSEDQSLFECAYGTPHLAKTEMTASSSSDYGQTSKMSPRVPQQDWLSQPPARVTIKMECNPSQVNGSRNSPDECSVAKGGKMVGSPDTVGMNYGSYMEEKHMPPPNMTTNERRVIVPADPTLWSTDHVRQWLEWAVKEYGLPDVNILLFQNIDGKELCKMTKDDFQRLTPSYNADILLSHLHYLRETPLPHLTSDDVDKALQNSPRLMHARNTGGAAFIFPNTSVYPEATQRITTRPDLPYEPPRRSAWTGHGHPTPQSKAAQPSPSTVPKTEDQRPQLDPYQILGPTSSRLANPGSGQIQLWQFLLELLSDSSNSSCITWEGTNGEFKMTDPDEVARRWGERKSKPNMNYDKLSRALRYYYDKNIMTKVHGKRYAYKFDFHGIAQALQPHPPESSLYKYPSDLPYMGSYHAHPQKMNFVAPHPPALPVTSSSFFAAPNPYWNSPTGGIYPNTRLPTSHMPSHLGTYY
# Summary of the method: as §1
# ELF1 = ELF1 (Homo sapiens, UniProt P32519 1-619); settings: protein: recombinant; tags: N-terminal GST; dsDNA, one strand shown
# Chain of ELF1 (P32519 whole entry): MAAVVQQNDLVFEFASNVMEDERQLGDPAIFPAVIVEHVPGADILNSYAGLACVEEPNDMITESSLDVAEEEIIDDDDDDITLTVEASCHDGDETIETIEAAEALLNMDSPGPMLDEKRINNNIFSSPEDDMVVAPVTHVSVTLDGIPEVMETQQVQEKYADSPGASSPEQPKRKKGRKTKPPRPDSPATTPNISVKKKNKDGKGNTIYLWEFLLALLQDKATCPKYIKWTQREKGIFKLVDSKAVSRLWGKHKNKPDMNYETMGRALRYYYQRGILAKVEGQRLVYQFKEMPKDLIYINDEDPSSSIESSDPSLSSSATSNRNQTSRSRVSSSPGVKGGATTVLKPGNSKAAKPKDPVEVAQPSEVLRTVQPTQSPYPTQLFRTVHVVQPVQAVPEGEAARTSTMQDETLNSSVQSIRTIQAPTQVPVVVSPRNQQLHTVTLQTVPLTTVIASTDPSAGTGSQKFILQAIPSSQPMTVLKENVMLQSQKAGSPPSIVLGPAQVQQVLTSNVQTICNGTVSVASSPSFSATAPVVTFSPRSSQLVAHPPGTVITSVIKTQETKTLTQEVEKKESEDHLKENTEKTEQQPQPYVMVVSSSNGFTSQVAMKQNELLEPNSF
# Summary of the method: as §1
# EHF = target: T4, EHF (Homo sapiens, UniProt Q9NZC4 1-300); settings: protein: recombinant; tags: N-terminal GST; dsDNA, one strand shown
# T4 sequence: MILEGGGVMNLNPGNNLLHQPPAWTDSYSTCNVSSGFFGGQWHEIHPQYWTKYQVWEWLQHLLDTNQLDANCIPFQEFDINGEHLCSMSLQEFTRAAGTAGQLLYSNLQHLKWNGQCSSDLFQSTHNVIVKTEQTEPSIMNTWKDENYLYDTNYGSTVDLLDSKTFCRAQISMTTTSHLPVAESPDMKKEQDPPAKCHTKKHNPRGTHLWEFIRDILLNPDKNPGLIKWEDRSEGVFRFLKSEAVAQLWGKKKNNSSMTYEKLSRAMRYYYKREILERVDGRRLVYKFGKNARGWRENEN
# Summary of the method: as §1
# SPI1 = SPI1 (Homo sapiens, UniProt P17947 1-270); settings: protein: recombinant; tags: N-terminal GST; dsDNA, one strand shown
# Summary of the method: as §1
# SPIB = SPIB (Homo sapiens, UniProt Q01892 1-262); settings: protein: recombinant; tags: N-terminal GST; dsDNA, one strand shown
# Chain of SPIB (Q01892 whole entry): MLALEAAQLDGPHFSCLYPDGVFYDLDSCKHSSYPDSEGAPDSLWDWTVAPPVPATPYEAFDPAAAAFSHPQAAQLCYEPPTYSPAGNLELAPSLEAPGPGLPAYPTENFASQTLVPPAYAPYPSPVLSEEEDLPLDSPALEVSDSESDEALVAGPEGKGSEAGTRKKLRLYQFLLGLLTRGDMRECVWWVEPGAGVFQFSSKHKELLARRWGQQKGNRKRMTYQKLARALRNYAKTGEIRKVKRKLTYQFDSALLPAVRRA
# Summary of the method: as §1
# ELK3 = target: T5, ELK3 (Homo sapiens, UniProt P41970 1-407); settings: protein: recombinant; tags: N-terminal GST; dsDNA, one strand shown
# T5 sequence: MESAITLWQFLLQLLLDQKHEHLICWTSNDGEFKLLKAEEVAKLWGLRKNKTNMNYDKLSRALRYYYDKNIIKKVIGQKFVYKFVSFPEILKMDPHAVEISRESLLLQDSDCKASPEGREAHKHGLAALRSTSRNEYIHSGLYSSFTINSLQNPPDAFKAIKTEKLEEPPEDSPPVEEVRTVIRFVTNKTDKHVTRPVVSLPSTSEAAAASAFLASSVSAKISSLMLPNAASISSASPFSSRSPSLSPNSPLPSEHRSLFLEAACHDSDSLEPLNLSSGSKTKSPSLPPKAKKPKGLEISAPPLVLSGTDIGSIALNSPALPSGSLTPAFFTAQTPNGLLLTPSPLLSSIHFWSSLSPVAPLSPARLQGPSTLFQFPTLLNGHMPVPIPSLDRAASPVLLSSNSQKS
# Summary of the method: as §1
# FEV = target: T6, FEV (Homo sapiens, UniProt Q99581 1-238); settings: protein: recombinant; tags: N-terminal GST; dsDNA, one strand shown
# T6 sequence: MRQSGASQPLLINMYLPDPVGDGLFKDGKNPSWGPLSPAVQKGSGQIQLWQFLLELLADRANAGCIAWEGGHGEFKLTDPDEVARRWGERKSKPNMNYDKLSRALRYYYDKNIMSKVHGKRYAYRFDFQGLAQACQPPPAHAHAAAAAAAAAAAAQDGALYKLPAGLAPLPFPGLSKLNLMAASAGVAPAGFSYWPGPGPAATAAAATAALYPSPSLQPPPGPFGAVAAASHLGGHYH
# Summary of the method: as §1
# ETV5 = ETV5 (Homo sapiens, UniProt P41161 1-510); settings: protein: recombinant; tags: N-terminal GST; dsDNA, one strand shown
# Chain of ETV5 (P41161 whole entry): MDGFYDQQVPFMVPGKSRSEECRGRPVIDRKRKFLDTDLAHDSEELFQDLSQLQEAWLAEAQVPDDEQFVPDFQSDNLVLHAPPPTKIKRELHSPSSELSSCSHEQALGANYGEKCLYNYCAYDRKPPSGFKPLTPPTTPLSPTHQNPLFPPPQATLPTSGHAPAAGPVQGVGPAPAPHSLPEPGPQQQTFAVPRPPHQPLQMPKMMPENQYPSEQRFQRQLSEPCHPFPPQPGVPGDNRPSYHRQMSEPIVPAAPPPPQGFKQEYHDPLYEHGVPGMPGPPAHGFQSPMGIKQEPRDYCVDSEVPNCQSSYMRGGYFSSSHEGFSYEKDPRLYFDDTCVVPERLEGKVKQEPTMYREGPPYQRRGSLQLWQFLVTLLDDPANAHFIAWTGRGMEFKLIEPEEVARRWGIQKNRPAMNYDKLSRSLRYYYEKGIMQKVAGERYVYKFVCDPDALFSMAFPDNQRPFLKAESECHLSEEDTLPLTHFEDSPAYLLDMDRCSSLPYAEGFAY
# Summary of the method: as §1
# HSF1 = HSF1 (Homo sapiens, UniProt Q00613 1-529); settings: protein: recombinant; tags: N-terminal GST; chain copies: 3; dsDNA, one strand shown
# Chain of HSF1 (Q00613 whole entry): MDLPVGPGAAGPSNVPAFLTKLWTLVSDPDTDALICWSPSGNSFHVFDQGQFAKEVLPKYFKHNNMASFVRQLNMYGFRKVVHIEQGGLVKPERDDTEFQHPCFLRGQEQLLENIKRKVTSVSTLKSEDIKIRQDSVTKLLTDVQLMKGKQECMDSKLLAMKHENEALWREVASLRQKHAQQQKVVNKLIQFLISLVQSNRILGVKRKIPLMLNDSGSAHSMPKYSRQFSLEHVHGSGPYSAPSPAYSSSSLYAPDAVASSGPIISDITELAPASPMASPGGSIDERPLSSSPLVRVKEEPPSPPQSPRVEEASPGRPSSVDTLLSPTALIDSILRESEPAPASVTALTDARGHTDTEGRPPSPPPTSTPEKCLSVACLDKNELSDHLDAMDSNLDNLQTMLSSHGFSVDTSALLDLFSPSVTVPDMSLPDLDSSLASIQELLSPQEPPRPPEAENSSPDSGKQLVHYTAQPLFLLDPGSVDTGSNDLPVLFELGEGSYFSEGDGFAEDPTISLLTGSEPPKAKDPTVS
# Summary of the method: as §1
# SPIC = target: T7, SPIC (Homo sapiens, UniProt Q8N5J4 1-248); settings: protein: recombinant; tags: N-terminal GST; dsDNA, one strand shown
# T7 sequence: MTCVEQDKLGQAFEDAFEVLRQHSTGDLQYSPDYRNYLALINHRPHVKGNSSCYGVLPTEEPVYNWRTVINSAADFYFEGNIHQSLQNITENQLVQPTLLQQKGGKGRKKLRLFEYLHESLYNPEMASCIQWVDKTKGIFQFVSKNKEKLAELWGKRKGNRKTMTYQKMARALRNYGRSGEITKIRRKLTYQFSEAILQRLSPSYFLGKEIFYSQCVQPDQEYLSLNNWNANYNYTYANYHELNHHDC
# Summary of the method: as §1
# ELF4 = ELF4 (Homo sapiens, UniProt Q99607 1-663); settings: protein: recombinant; tags: N-terminal GST; dsDNA, one strand shown
# Chain of ELF4 (Q99607 whole entry): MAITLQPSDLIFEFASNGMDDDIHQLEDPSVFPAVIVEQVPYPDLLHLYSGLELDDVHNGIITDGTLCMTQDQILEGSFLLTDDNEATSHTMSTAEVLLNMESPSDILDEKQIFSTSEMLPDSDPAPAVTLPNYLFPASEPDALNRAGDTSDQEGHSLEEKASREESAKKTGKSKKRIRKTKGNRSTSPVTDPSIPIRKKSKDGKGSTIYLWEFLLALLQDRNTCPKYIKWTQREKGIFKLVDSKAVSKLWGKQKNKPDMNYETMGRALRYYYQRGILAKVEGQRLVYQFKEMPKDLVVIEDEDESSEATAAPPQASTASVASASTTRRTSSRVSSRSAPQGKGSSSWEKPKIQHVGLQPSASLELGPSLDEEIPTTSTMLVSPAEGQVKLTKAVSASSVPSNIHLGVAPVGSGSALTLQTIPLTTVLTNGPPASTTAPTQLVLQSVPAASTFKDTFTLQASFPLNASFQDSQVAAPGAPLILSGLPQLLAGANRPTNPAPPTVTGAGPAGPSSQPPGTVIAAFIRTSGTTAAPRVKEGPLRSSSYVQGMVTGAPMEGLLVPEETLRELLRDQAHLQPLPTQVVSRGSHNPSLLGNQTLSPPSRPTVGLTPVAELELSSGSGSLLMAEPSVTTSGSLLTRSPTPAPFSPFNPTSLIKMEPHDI
# Summary of the method: as §1
# ELK4 = target: T8, ELK4 (Homo sapiens, UniProt P28324-2 1-405); settings: protein: recombinant; tags: N-terminal GST; dsDNA, one strand shown
# T8 sequence: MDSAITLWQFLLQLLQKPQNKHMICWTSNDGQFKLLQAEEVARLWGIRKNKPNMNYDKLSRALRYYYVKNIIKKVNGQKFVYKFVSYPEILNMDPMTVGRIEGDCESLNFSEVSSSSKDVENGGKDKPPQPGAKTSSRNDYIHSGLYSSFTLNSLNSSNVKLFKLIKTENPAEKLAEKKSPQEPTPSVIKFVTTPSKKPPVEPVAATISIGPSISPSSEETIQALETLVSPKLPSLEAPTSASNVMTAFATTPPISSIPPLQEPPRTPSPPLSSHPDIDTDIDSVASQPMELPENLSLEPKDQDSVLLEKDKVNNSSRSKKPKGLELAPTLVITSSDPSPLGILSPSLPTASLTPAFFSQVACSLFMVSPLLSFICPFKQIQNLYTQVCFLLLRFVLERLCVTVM
# Summary of the method: as §1
# ETV2 = target: T9, ETV2 (Homo sapiens, UniProt O00321 1-342); settings: protein: recombinant; tags: N-terminal GST; dsDNA, one strand shown
# T9 sequence: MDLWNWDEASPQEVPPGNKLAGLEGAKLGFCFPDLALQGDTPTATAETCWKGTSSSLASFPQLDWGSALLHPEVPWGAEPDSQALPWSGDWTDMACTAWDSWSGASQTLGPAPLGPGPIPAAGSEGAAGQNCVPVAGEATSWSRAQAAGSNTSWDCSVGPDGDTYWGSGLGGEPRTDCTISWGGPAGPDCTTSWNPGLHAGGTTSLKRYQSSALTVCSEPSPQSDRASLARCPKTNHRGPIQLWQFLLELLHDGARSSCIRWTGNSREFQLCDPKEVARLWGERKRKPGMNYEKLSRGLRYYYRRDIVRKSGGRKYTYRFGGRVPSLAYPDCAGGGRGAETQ
# Summary of the method: as §1
# CRX = CRX (Homo sapiens, UniProt O43186 1-299); settings: protein: recombinant; tags: N-terminal GST; dsDNA, one strand shown
# Chain of CRX (O43186 whole entry): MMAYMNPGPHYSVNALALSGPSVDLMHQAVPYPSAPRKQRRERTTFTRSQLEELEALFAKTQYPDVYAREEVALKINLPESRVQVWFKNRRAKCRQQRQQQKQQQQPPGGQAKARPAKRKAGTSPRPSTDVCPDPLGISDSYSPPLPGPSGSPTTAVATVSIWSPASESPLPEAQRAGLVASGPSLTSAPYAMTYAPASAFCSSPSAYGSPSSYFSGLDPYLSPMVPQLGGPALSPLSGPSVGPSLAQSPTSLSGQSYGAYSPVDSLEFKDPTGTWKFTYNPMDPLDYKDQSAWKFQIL
# Summary of the method: as §1
# ETV1 = ETV1 (Homo sapiens, UniProt P50549 1-477); settings: protein: recombinant; tags: N-terminal GST; dsDNA, one strand shown
# Chain of ETV1 (P50549 whole entry): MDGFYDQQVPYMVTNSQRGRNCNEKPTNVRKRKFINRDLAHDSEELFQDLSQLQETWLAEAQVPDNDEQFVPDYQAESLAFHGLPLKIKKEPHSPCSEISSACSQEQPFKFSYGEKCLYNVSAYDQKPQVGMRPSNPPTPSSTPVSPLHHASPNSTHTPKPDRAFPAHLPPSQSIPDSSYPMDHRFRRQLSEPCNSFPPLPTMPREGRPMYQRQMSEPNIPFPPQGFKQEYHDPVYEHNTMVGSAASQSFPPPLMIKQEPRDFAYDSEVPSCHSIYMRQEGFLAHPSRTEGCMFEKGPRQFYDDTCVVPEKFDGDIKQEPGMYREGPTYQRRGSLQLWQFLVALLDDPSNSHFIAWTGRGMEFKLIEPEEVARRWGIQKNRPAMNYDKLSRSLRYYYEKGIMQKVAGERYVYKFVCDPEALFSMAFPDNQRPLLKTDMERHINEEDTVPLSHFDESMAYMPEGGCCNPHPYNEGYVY
# Summary of the method: as §1
sequence,measurement,setting,value
TTCGCG,binding signal,FLI1,"1.13 fold enrichment (6-mer frequency, TF over GST control)"
same,binding signal,ELK1,"1.07 fold enrichment (6-mer frequency, TF over GST control)"
same,binding signal,ERG,"1.08 fold enrichment (6-mer frequency, TF over GST control)"
same,binding signal,ELF1,"1.14 fold enrichment (6-mer frequency, TF over GST control)"
same,binding signal,EHF,"1.21 fold enrichment (6-mer frequency, TF over GST control)"
same,binding signal,SPI1,"1.18 fold enrichment (6-mer frequency, TF over GST control)"
same,binding signal,SPIB,"1.14 fold enrichment (6-mer frequency, TF over GST control)"
same,binding signal,ELK3,"1.15 fold enrichment (6-mer frequency, TF over GST control)"
same,binding signal,FEV,"1.09 fold enrichment (6-mer frequency, TF over GST control)"
same,binding signal,ETV5,"1.04 fold enrichment (6-mer frequency, TF over GST control)"
same,binding signal,HSF1,"1.98 fold enrichment (6-mer frequency, TF over GST control)"
same,binding signal,SPIC,"1.16 fold enrichment (6-mer frequency, TF over GST control)"
same,binding signal,ELF4,"1.06 fold enrichment (6-mer frequency, TF over GST control)"
same,binding signal,ELK4,"1.26 fold enrichment (6-mer frequency, TF over GST control)"
same,binding signal,ETV2,"1.2 fold enrichment (6-mer frequency, TF over GST control)"
same,binding signal,CRX,"1.29 fold enrichment (6-mer frequency, TF over GST control)"
same,binding signal,ETV1,"1.02 fold enrichment (6-mer frequency, TF over GST control)"
